The panel holds about 79,000 compounds, 15% with a hit somewhere; the sample as a whole holds those more often. Calls of active or inactive are those of the source. Cut-off read from the data, not from the text of the source: active = growth inhibition above about 70%; inactive = the rest.
Assays:
[1] = NCI Yeast Anticancer Drug Screen. Data for the rad52 strain (AID 147);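 note: 0% = growth of vehicle-treated control cultures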; details: S. cerevisiae rad52 mutant growth inhibition, hits give high values
Procedure, shortened: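 Genetically altered yeast (DNA damage repair defect) treated with compound; inhibition calculated relative to vehicle.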

[2] = NCI Yeast Anticancer Drug Screen. Data for the wt1 strain (AID 149);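 note: 0% = growth of vehicle-treated wt1 cultures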; details: S. cerevisiae wt1 strain (SPY 50644) growth inhibition, hits give high values
Procedure, shortened: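 Growth inhibition read against vehicle controls after compound exposure of the wt1 yeast strain.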

[3] = NCI Yeast Anticancer Drug Screen. Data for the rad50EPP+ strain (AID 151);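 note: 0% = growth of vehicle-treated control cultures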; details: S. cerevisiae rad50 mutant strain, hits give high values
Procedure, shortened: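 Strain rad50EPP+; compound exposure; % growth inhibition vs vehicle.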

[4] = NCI Yeast Anticancer Drug Screen. Data for the rad50 strain (AID 155);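 note: 0% = growth of vehicle-only cultures of the same strain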; details: S. cerevisiae rad50 strain growth inhibition, hits give high values
Procedure, shortened: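 Readout: growth inhibition relative to vehicle-treated cultures. Compound exposure was carried out in a genetically defined yeast strain deficient in DNA damage repair.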

[5] = NCI Yeast Anticancer Drug Screen. Data for the mec2-1 strain (AID 157); details: S. cerevisiae mec2-1 strain, hits give high values
Procedure, shortened: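 Cells of the genetically defined mec2-1 yeast strain are incubated with test compound. Inhibition of growth is calculated against vehicle-treated controls.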

[6] = NCI Yeast Anticancer Drug Screen. Data for the rad14 strain (AID 159);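 note: 0% = growth of vehicle-treated control cultures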; details: S. cerevisiae rad14 strain growth inhibition, hits give high values
Procedure, shortened: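 Growth inhibition vs vehicle controls; genetically altered yeast strain (DNA damage repair defect) treated with test compounds.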

[7] = NCI Yeast Anticancer Drug Screen. Data for the sgs1 mgt1 strain (AID 161);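 note: 0% = growth of cultures given vehicle only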; details: S. cerevisiae sgs1 mgt1 strain, hits give high values
Procedure, shortened: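 Mutant yeast exposed to compound; growth scored against vehicle-only wells.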

[8] = NCI Yeast Anticancer Drug Screen. Data for the cln2 rad14 strain (AID 165);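 note: 0% = growth equal to vehicle treated cultures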; details: S. cerevisiae cln2 rad14 strain, hits give high values
Procedure, shortened: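 The screen exposed genetically defined yeast (cln2 rad14) to test compounds and scored growth inhibition relative to vehicle-treated controls.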

[9] = NCI Yeast Anticancer Drug Screen. Data for the bub3 strain (AID 167); details: S. cerevisiae bub3 mutant strain, hits give high values
Procedure, shortened: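 Readout: yeast growth inhibition, expressed relative to vehicle-only wells. The test organism is a mutant strain from a panel with lesions in DNA repair or checkpoint genes.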

[10] = NCI Yeast Anticancer Drug Screen. Data for the wt2 strain (AID 169);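 note: 0% = growth of vehicle-treated yeast cultures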; details: S. cerevisiae wt2 strain growth inhibition, hits give high values
Procedure, shortened: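 Steps: yeast strain treated with compound; growth recorded; inhibition calculated relative to cultures given vehicle alone.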

[11] = NCI Yeast Anticancer Drug Screen. Data for the mlh1 strain (AID 171);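 note: 0% = growth of vehicle-treated control cultures of the same strain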; details: S. cerevisiae mlh1 strain growth inhibition, hits give high values
Procedure, shortened: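 Yeast screen: mutant strain plus compound, growth scored against vehicle control wells.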

[12] = NCI Yeast Anticancer Drug Screen. Data for the sgs1 strain (AID 173);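 note: 0% = growth of vehicle-only control cultures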; details: S. cerevisiae sgs1 mutant, hits give high values
Procedure, shortened: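 Inhibition of yeast growth served as the measure. The mutant strain was treated with each compound, and growth was normalised to cultures receiving vehicle alone.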

[13] = NCI Yeast Anticancer Drug Screen. Data for the mlh1 rad18 strain (AID 175); details: S. cerevisiae mlh1 rad18 strain growth inhibition, hits give high values
Procedure, shortened: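 Compound-treated yeast growth, normalised to vehicle controls. Strain bears defined DNA repair mutations.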

[14] = NCI Yeast Anticancer Drug Screen. Data for the rad18 strain (AID 177); details: S. cerevisiae rad18 mutant growth inhibition, hits give high values
Procedure, shortened: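 Inhibition values reflect reduced yeast growth compared with vehicle-treated controls, using a strain engineered with a DNA damage repair defect.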

[15] = NCI Yeast Anticancer Drug Screen. Data for the CLN2oe strain (AID 163);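 note: 0% = growth of vehicle-only control cultures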; details: S. cerevisiae CLN2oe strain, hits give high values
Procedure, shortened: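 Strain altered in cell-cycle control, incubated with compound; growth compared to solvent-treated controls.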

[16] = at 5.0 µM (retest, dose inferred, filed as 0.5)
[17] = at 50.0 µM (retest, dose inferred, filed as 5.0)

Measured: growth inhibition

O=C(Nc1ccc2c(c1)Cc1c-2ccc([N+](=O)[O-])c1F)C(F)(F)F
inactive: [1]; at 1.2 µM 4% | [1]; at 3.7 µM 4% | [1]; at 11.0 µM 5% | [1]; at 33.0 µM 5% | [1]; at 100.0 µM 3% | [2]; at 1.2 µM 2% | [2]; at 3.7 µM 3% | [2]; at 11.0 µM 7% | [2]; at 33.0 µM 4% | [2]; at 100.0 µM 3% | [3]; at 1.2 µM 9% | [3]; at 3.7 µM 0% | [3]; at 11.0 µM 6% | [3]; at 33.0 µM 11% | [3]; at 100.0 µM 20% | [4]; at 1.2 µM 2% | [4]; at 3.7 µM 4% | [4]; [16] 2% | [4]; at 11.0 µM 4% | [4]; at 33.0 µM 3% | [4]; [17] 11% | [4]; at 50.0 µM 2.95% | [4]; at 100.0 µM 4% | [5]; at 1.2 µM -1% | [5]; at 3.7 µM 0% | [5]; [16] -17% | [5]; at 11.0 µM -1% | [5]; at 33.0 µM 1% | [5]; [17] -11% | [5]; at 50.0 µM 1.35% | [5]; at 100.0 µM 2% | [6]; at 1.2 µM 1% | [6]; at 3.7 µM 1% | [6]; at 11.0 µM 0% | [6]; at 33.0 µM 2% | [6]; at 100.0 µM 2% | [7]; [16] 23% | [7]; [17] 19% | [7]; at 50.0 µM -3.05% | [8]; [16] 4% | [8]; [17] 7% | [8]; at 50.0 µM -10.7% | [9]; at 1.2 µM -2% | [9]; at 3.7 µM 1% | [9]; [16] -4% | [9]; at 11.0 µM 1% | [9]; at 33.0 µM 1% | [9]; [17] 12% | [9]; at 50.0 µM 8.35% | [9]; at 100.0 µM -4% | [10]; at 1.2 µM 2% | [10]; at 3.7 µM 0% | [10]; at 11.0 µM 2% | [10]; at 33.0 µM 2% | [10]; at 100.0 µM 0% | [11]; at 1.2 µM 5% | [11]; at 3.7 µM 3% | [11]; at 11.0 µM 3% | [11]; at 33.0 µM 2% | [11]; at 100.0 µM 2% | [12]; at 1.2 µM 1% | [12]; at 3.7 µM 3% | [12]; at 11.0 µM -1% | [12]; at 33.0 µM 1% | [12]; at 100.0 µM 3% | [13]; [16] 62% | [13]; at 50.0 µM 18.4% | [14]; at 1.2 µM 4% | [14]; at 3.7 µM 0% | [14]; at 11.0 µM -25% | [14]; at 33.0 µM 5% | [14]; at 100.0 µM 9%
active: [13]; [17] 79%

OCCNCCOc1ccc(/C(=C(/Cl)c2ccccc2)c2ccccc2)cc1
inactive: [1]; at 1.2 µM -38% | [1]; at 3.7 µM -36% | [1]; at 11.0 µM -20% | [2]; at 1.2 µM -25% | [2]; at 3.7 µM -26% | [2]; at 11.0 µM -3% | [3]; at 1.2 µM -34% | [3]; at 3.7 µM -28% | [3]; at 11.0 µM -56% | [4]; at 1.2 µM 12% | [4]; at 3.7 µM 1% | [4]; [16] 40% | [4]; at 11.0 µM 29% | [5]; at 1.2 µM -28% | [5]; at 3.7 µM -32% | [5]; [16] 3% | [5]; at 11.0 µM -2% | [6]; at 1.2 µM -9% | [6]; at 3.7 µM -8% | [15]; at 1.2 µM -13% | [15]; at 3.7 µM 0% | [15]; at 11.0 µM 25% | [8]; [16] 59% | [9]; at 1.2 µM -8% | [9]; at 3.7 µM -5% | [9]; [16] 32% | [9]; at 11.0 µM 13% | [10]; at 1.2 µM -47% | [10]; at 3.7 µM -48% | [10]; at 11.0 µM -6% | [12]; at 1.2 µM -15% | [12]; at 3.7 µM -23% | [12]; at 11.0 µM 32% | [13]; [16] 43% | [14]; at 1.2 µM -8% | [14]; at 3.7 µM -6% | [14]; at 11.0 µM 24%
active: [1]; at 33.0 µM 98% | [1]; at 100.0 µM 97% | [2]; at 33.0 µM 98% | [2]; at 100.0 µM 97% | [3]; at 33.0 µM 70% | [3]; at 100.0 µM 98% | [4]; at 33.0 µM 98% | [4]; [17] 98% | [4]; at 50.0 µM 87.1% | [4]; at 100.0 µM 97% | [5]; at 33.0 µM 98% | [5]; [17] 99% | [5]; at 50.0 µM 94.3% | [5]; at 100.0 µM 97% | [6]; at 11.0 µM 76% | [6]; at 33.0 µM 98% | [6]; at 100.0 µM 97% | [15]; at 33.0 µM 99% | [15]; at 100.0 µM 98% | [8]; [17] 98% | [8]; at 50.0 µM 93.2% | [9]; at 33.0 µM 99% | [9]; [17] 99% | [9]; at 50.0 µM 92.7% | [9]; at 100.0 µM 97% | [10]; at 33.0 µM 98% | [10]; at 100.0 µM 97% | [12]; at 33.0 µM 98% | [12]; at 100.0 µM 98% | [13]; [17] 99% | [13]; at 50.0 µM 90% | [14]; at 33.0 µM 98% | [14]; at 100.0 µM 98%

COc1ccc(N2C(=O)CC(Cl)C2=O)cc1 (stereo unspecified)
inactive: [1]; at 1.2 µM -10% | [1]; at 3.7 µM -9% | [1]; at 11.0 µM 10% | [2]; at 1.2 µM -1% | [2]; at 3.7 µM 10% | [2]; at 11.0 µM 16% | [3]; at 1.2 µM -9% | [3]; at 3.7 µM -18% | [3]; at 11.0 µM 22% | [3]; at 33.0 µM 66% | [4]; at 1.2 µM -16% | [4]; at 3.7 µM -11% | [4]; [16] -128% | [4]; at 11.0 µM 15% | [5]; at 1.2 µM -7% | [5]; at 3.7 µM -5% | [5]; [16] -44% | [5]; at 11.0 µM -6% | [5]; at 33.0 µM 64% | [5]; [17] 36% | [7]; [16] -56% | [7]; [17] 59% | [15]; at 1.2 µM -12% | [15]; at 3.7 µM -12% | [15]; at 11.0 µM -12% | [15]; at 33.0 µM 0% | [8]; [16] -60% | [8]; [17] 8% | [9]; at 1.2 µM -15% | [9]; at 3.7 µM -8% | [9]; [16] -75% | [9]; at 11.0 µM 1% | [9]; [17] 69% | [10]; at 1.2 µM -4% | [10]; at 3.7 µM -1% | [10]; at 11.0 µM 37% | [11]; at 1.2 µM -14% | [11]; at 3.7 µM -10% | [11]; at 11.0 µM -10% | [11]; at 33.0 µM 40% | [12]; at 1.2 µM -3% | [12]; at 3.7 µM 0% | [12]; at 11.0 µM 24% | [13]; [16] -137% | [13]; [17] 32% | [14]; at 1.2 µM -12% | [14]; at 3.7 µM -10% | [14]; at 11.0 µM 1% | [14]; at 33.0 µM 38%
active: [1]; at 33.0 µM 80% | [1]; at 100.0 µM 99% | [2]; at 33.0 µM 70% | [2]; at 100.0 µM 100% | [3]; at 100.0 µM 99% | [4]; at 33.0 µM 79% | [4]; [17] 96% | [4]; at 50.0 µM 99.2% | [4]; at 100.0 µM 99% | [5]; at 50.0 µM 99.5% | [5]; at 100.0 µM 100% | [7]; at 50.0 µM 95.5% | [15]; at 100.0 µM 78% | [8]; at 50.0 µM 97% | [9]; at 33.0 µM 92% | [9]; at 50.0 µM 97.9% | [9]; at 100.0 µM 100% | [10]; at 33.0 µM 99% | [10]; at 100.0 µM 100% | [11]; at 100.0 µM 100% | [12]; at 33.0 µM 93% | [12]; at 100.0 µM 99% | [13]; at 50.0 µM 97.1% | [14]; at 100.0 µM 99%
